Measured values as given in PubChem BioAssay AID1159580 (chemical genetic matrix, 2015).
Values joined by “and” are separate entries in the source; they are usually repeats but may differ in a detail not shown here. Equal values may be shown once. About 2,000 (36%) of roughly 5,500 compounds were called active. Not shown: some 18% with an inconclusive outcome. The list shows a part of the results. A number with no mark means an inactive call. Cut-off read from the data, not from the text of the source: active = normalized growth mostly below about 0.91 (no sharp cut-off); inconclusive = no clear call, values can overlap the other calls; inactive = mostly above about 0.92.

Test: chemical genetic growth profiling, strain panel (AID 1159580);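 note: tested at 20 µM; growth read once vehicle control cultures reached saturation at 30 °C; 1 = growth at the plate median or of vehicle wells; lower values mean less growth of the strain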
Details: S. cerevisiae deletion strains, growth OD

Q: Which normalized growth (locus YAL013W, strain DEP1, active compounds read low) does the source give for `CC(C)=CCc1c(O)cc2oc(C)cc(=O)c2c1O` here?
A: Its normalized growth is 0.96.

Q: And the normalized growth (locus YAL021C, strain ccr4, active compounds read low)?
A: Its normalized growth is 1.01.

Q: And the normalized growth (locus YAL026C, strain drs2, active compounds read low)?
A: The normalized growth was 0.977.

Q: What about the normalized growth (locus YAL030W, strain snc1, active compounds read low) of the same compound?
A: Its normalized growth is 0.986.

Q: What about the normalized growth (locus YBL061C, strain skt5, active compounds read low) of the same compound?
A: The normalized growth was 0.973.

Q: And the normalized growth (locus YBR009C, strain hhf1, active compounds read low)?
A: The normalized growth was 0.984.

Q: And the normalized growth (locus YBR021W, strain FUR4, active compounds read low)?
A: Its normalized growth is 0.998.

Q: And the normalized growth (locus YBR023C, strain chs3, active compounds read low)?
A: Its normalized growth is 0.953.

Q: And the normalized growth (locus YBR171W, strain sec66, active compounds read low)?
A: The normalized growth was 0.973.

Q: What about the normalized growth (locus YBR229C, strain ROT2, active compounds read low) of the same compound?
A: The normalized growth was 1.01.

Q: What about the normalized growth (locus YBR231C, strain swc5, active compounds read low) of the same compound?
A: Its normalized growth is 0.98.

Q: What about the normalized growth (locus YBR279W, strain paf1, active compounds read low) of the same compound?
A: The normalized growth was 0.982.

Q: And the normalized growth (locus YCL011C, strain gbp2, active compounds read low)?
A: The normalized growth was 0.975.

Q: And the normalized growth (locus YCL016C, strain dcc1, active compounds read low)?
A: The normalized growth was 0.969.

Q: And the normalized growth (locus YCL029C, strain bik1, active compounds read low)?
A: Its normalized growth is 0.986.

Q: And the normalized growth (locus YCL061C, strain MRC1, active compounds read low)?
A: Its normalized growth is 0.973.

Q: What about the normalized growth (locus YCL069W, strain vba3, active compounds read low) of the same compound?
A: The normalized growth was 1.01.

Q: What about the normalized growth (locus YCR088W, strain abp1, active compounds read low) of the same compound?
A: The normalized growth was 0.957.

Q: What about the normalized growth (locus YDL005C, strain med2, active compounds read low) of the same compound?
A: Its normalized growth is 0.981.

Q: And the normalized growth (locus YDL035C, strain GPR1, active compounds read low)?
A: The normalized growth was 0.912.

Q: What about the normalized growth (locus YDL040C, strain nat1, active compounds read low) of the same compound?
A: The normalized growth was 0.986.

Q: What about the normalized growth (locus YDL074C, strain BRE1, active compounds read low) of the same compound?
A: The normalized growth was 0.947.

Q: And the normalized growth (locus YDL101C, strain DUN1, active compounds read low)?
A: Its normalized growth is 0.993.

Q: What about the normalized growth (locus YDL185W, strain tfp1, active compounds read low) of the same compound?
A: The normalized growth was 0.98.

Q: And the normalized growth (locus YDL192W, strain arf1, active compounds read low)?
A: Its normalized growth is 0.93.

Q: And the normalized growth (locus YDR001C, strain nth1, active compounds read low)?
A: Its normalized growth is 0.976.

Q: What about the normalized growth (locus YDR069C, strain doa4, active compounds read low) of the same compound?
A: The normalized growth was 1.

Q: What about the normalized growth (locus YDR101C, strain arx1, active compounds read low) of the same compound?
A: The normalized growth was 0.907 (active).

Q: And the normalized growth (locus YDR137W, strain rgp1, active compounds read low)?
A: Its normalized growth is 0.855.

Q: What about the normalized growth (locus YDR159W, strain sac3, active compounds read low) of the same compound?
A: The normalized growth was 0.983.

Q: What about the normalized growth (locus YDR162C, strain NBP2, active compounds read low) of the same compound?
A: Its normalized growth is 0.903.

Q: And the normalized growth (locus YDR195W, strain ref2)?
A: Its normalized growth is 1.16 [resistant] (active).

Q: And the normalized growth (locus YDR297W, strain sur2, active compounds read low)?
A: The normalized growth was 0.973.

Q: And the normalized growth (locus YDR318W, strain mcm21, active compounds read low)?
A: The normalized growth was 0.929.

Q: What about the normalized growth (locus YDR334W, strain swr1, active compounds read low) of the same compound?
A: The normalized growth was 0.985.

Q: What about the normalized growth (locus YDR335W, strain msn5, active compounds read low) of the same compound?
A: The normalized growth was 0.972.

Q: And the normalized growth (locus YDR388W, active compounds read low)?
A: Its normalized growth is 0.977.

Q: And the normalized growth (locus YDR392W, strain spt3, active compounds read low)?
A: Its normalized growth is 0.87.

Q: What about the normalized growth (locus YDR502C, strain sam2, active compounds read low) of the same compound?
A: Its normalized growth is 0.963.

Q: What about the normalized growth (locus YEL003W, strain gim4, active compounds read low) of the same compound?
A: Its normalized growth is 0.976.

Q: And the normalized growth (locus YEL037C, strain rad23, active compounds read low)?
A: Its normalized growth is 0.993.

Q: And the normalized growth (locus YEL061C, strain CIN8 (second series), active compounds read low)?
A: The normalized growth was 0.979.

Q: And the normalized growth (locus YEL061C, strain CIN8, active compounds read low)?
A: Its normalized growth is 1.

Q: And the normalized growth (locus YER015W, strain faa2, active compounds read low)?
A: Its normalized growth is 0.983.

Q: What about the normalized growth (locus YER016W, strain bim1, active compounds read low) of the same compound?
A: The normalized growth was 0.965.

Q: And the normalized growth (locus YER110C, active compounds read low)?
A: The normalized growth was 0.989.

Q: What about the normalized growth (locus YER111C, strain swi4, active compounds read low) of the same compound?
A: Its normalized growth is 1.

Q: And the normalized growth (locus YER155C, strain BEM2 (second series), active compounds read low)?
A: Its normalized growth is 0.973.

Q: What about the normalized growth (locus YER155C, strain BEM2, active compounds read low) of the same compound?
A: The normalized growth was 0.992.

Q: What about the normalized growth (locus YER167W, strain BCK2, active compounds read low) of the same compound?
A: Its normalized growth is 0.932.

Q: What about the normalized growth (locus YFR010W, strain ubp6, active compounds read low) of the same compound?
A: Its normalized growth is 0.98.

Q: And the normalized growth (locus YGL078C, strain dbp3, active compounds read low)?
A: The normalized growth was 0.987.

Q: What about the normalized growth (locus YGL086W, strain mad1, active compounds read low) of the same compound?
A: Its normalized growth is 0.915 (active).

Q: What about the normalized growth (locus YGL167C, strain pmr1, active compounds read low) of the same compound?
A: Its normalized growth is 0.996.

Q: What about the normalized growth (locus YGL173C, strain kem1, active compounds read low) of the same compound?
A: The normalized growth was 0.985.

Q: And the normalized growth (locus YGL227W, strain vid30, active compounds read low)?
A: Its normalized growth is 0.968.

Q: And the normalized growth (locus YGL240W, strain doc1, active compounds read low)?
A: Its normalized growth is 0.968.

Q: And the normalized growth (locus YGL248W, strain PDE1, active compounds read low)?
A: Its normalized growth is 0.965.

Q: And the normalized growth (locus YGL253W, strain hxk2, active compounds read low)?
A: Its normalized growth is 0.964.

Q: What about the normalized growth (locus YGR078C, strain PAC10, active compounds read low) of the same compound?
A: Its normalized growth is 0.959.

Q: And the normalized growth (locus YGR135W, strain pre9, active compounds read low)?
A: Its normalized growth is 1.

Q: What about the normalized growth (locus YGR252W, strain gcn5, active compounds read low) of the same compound?
A: The normalized growth was 0.878.

Q: What about the normalized growth (locus YHR013C, strain ard1, active compounds read low) of the same compound?
A: The normalized growth was 1.21 [resistant] (active).

Q: And the normalized growth (locus YHR027C, strain rpn1, active compounds read low)?
A: The normalized growth was 0.999.

Q: What about the normalized growth (locus YHR030C, strain SLT2, active compounds read low) of the same compound?
A: The normalized growth was 1 and 0.999.

Q: And the normalized growth (locus YHR079C, strain IRE1 (second series), active compounds read low)?
A: The normalized growth was 1.

Q: What about the normalized growth (locus YHR079C, strain IRE1, active compounds read low) of the same compound?
A: The normalized growth was 0.971.

Q: And the normalized growth (locus YHR094C, strain hxt1, active compounds read low)?
A: The normalized growth was 0.999.

Q: What about the normalized growth (locus YHR129C, strain ARP1, active compounds read low) of the same compound?
A: The normalized growth was 0.987.

Q: And the normalized growth (locus YHR142W, strain chs7, active compounds read low)?
A: The normalized growth was 0.851 (active).

Q: What about the normalized growth (locus YHR200W, strain rpn10, active compounds read low) of the same compound?
A: Its normalized growth is 0.915 (active).

Q: And the normalized growth (locus YIL066C, strain RNR3, active compounds read low)?
A: Its normalized growth is 0.95.

Q: What about the normalized growth (locus YIL073C, strain SPO22, active compounds read low) of the same compound?
A: The normalized growth was 1.01.

Q: What about the normalized growth (locus YIL125W, strain kgd1, active compounds read low) of the same compound?
A: Its normalized growth is 0.904 (active).

Q: What about the normalized growth (locus YIR030C, strain dcg1, active compounds read low) of the same compound?
A: The normalized growth was 0.988.

Q: What about the normalized growth (locus YJL092W, strain hpr5, active compounds read low) of the same compound?
A: Its normalized growth is 0.975.

Q: What about the normalized growth (locus YJL095W, strain BCK1 (second series), active compounds read low) of the same compound?
A: Its normalized growth is 0.97.

Q: And the normalized growth (locus YJL095W, strain BCK1, active compounds read low)?
A: The normalized growth was 0.928 and 0.969.

Q: And the normalized growth (locus YJL115W, strain asf1, active compounds read low)?
A: The normalized growth was 0.984.

Q: And the normalized growth (locus YJL129C, strain trk1, active compounds read low)?
A: Its normalized growth is 0.951.

Q: What about the normalized growth (locus YJL134W, strain LCB3, active compounds read low) of the same compound?
A: The normalized growth was 1.

Q: And the normalized growth (locus YJL154C, strain vps35, active compounds read low)?
A: The normalized growth was 0.983.

Q: And the normalized growth (locus YJL164C, strain tpk1, active compounds read low)?
A: The normalized growth was 0.929.

Q: What about the normalized growth (locus YJL166W, strain qcr8, active compounds read low) of the same compound?
A: Its normalized growth is 0.972.

Q: And the normalized growth (locus YJL168C, strain set2, active compounds read low)?
A: Its normalized growth is 0.999.

Q: And the normalized growth (locus YJL187C, strain SWE1 (second series), active compounds read low)?
A: Its normalized growth is 0.966.

Q: And the normalized growth (locus YJL187C, strain SWE1, active compounds read low)?
A: Its normalized growth is 0.98.
